Only some compounds are listed: those with a hit (about 11% of all), similar ones and a draw of the others.
Pf growth 48h: inhibits P. falciparum growth in the first generation, 48 h; P. falciparum luciferase growth in erythrocytes, 48 h; 310,000 compounds, 5.9% hits; Potency, µM (titrated, usually from 28.7 µM), actives largely listed as inhibitors
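Luciferase-expressing parasites in RBCs, 2% Hct / 0.1% parasitemia final; RPMI 1640 + 0.5% Albumax; 37 C, 5% CO2, one generation; luminescence read-out, lower signal = inhibition.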
Pf growth 96h: inhibits malaria parasite growth, 96 h; 320,000 compounds, 6.9% hits; Potency, µM (doses to about 28.7 µM), hits mostly inhibitors; P. falciparum luciferase reporter growth, 96 h; AID 504834
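Two parasite generations (96 h, 37 C, 5% CO2) of compound exposure in infected erythrocytes (0.05% parasitemia, 2% hematocrit). Luciferase-reporter P. falciparum; decreased luminescence indicates inhibited growth, aimed at apicoplast-acting delayed death.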
Sm TGR inh: inhibitors of Schistosoma mansoni thioredoxin glutathione reductase; Q962Y6; Potency, µM (titrated, usually from 114 µM), actives largely listed as inhibitors; 360,000 compounds, 3% hits; purified TGR, DTNB reduction, TNB absorbance 405 nm; AID 485364; also: nearly all actives have a fitted effect of over 60% in size
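TGR 20 nM + NADPH 100 uM (dispensed conc.), cpd preinc 15 min RT; start with NADPH (500 uM addition) then DTNB (15 mM addition). Kinetic TNB absorbance, 405 nm filter. Four-parameter Hill fit across titration.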
NS1 inh: blocks influenza NS1 protein function; AID 2326; Potency, µM (doses to about 46.1 µM); 270,000 compounds, 0.4% hits; calls by dose curve; also: actives are rising curves; nearly all actives have a fitted effect of over 50% in size
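Recovery from NS1-induced slow growth read by OD600 in budding yeast switched to galactose assay medium (pH 6.0, -URA) at 1:100 dilution. Compound 23 nl per well; the matching strain lacking NS1 serves as control.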
AMA1 RON2 block: inhibitors of Plasmodium falciparum AMA1-RON2 interaction; AlphaScreen AMA1-biotinylated RON2 peptide binding; Potency, µM (series often up to 58.2 µM), usual class: inhibitors; 360,000 compounds, 0.2% hits; AID 720542; also: nearly all actives have a fitted effect of over 45% in size
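AMA1 (3D7) with his tag at 25 nM final met compounds first, then biotinylated RON2 peptide at 25 nM; detection used donor plus acceptor beads, 10 µg/mL apiece, read by AlphaScreen after 30 min at room temperature.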
Each line names hits and unclear results; the compound was inactive in the other large screens. Unless noted, calls follow the shape of the dose curve; as a rule, active = well fitted curve in the direction sought with a large enough effect; inconclusive = small, poorly fitted or top-dose-only effect, or another doubt; inactive = no such curve, though single readings can be large; an effect the other way counts as inactive or inconclusive.

c1ccc(-c2cc(-c3nn4c(-c5ccco5)nnc4s3)c3ccccc3n2)cc1	Pf growth 48h 3.7µM, Sm TGR inh 20µM (no result: Pf growth 96h)
O=C(NCc1ccc(Cl)nc1)c1csc(COCCO)n1	none (no result: Pf growth 48h, Pf growth 96h, Sm TGR inh, NS1 inh)
O=C(CSc1cn[nH]n1)Nc1nc2ccccc2s1	none
O=c1[nH]c(=O)n(-c2ccccc2)c(O)c1/C=C1/C(c2ccccc2)=Nc2ccccc21	Pf growth 48h inconclusive, Pf growth 96h 9.3µM
C[C@H]1CN([C@@H](C)CO)S(=O)(=O)c2ccc(C#CC3CC3)cc2O[C@@H]1CN(C)S(C)(=O)=O	none (no result: Pf growth 48h, Pf growth 96h, Sm TGR inh, NS1 inh)
CCOC(=O)C(C)C1(O)c2ccccc2-c2ncccc21 (centres undefined)	Pf growth 96h inconclusive
CCC1COC(c2cccn2Cc2ccccc2Cl)=N1 (centres undefined)	Pf growth 96h 12µM
O=C(O)CCc1ccc(-c2ccc(F)cc2)n1CCC(=O)O	Sm TGR inh 14µM (no result: Pf growth 96h)
CCOc1ccc(CCNC(=O)c2[nH]c3cc(OC)ccc3c2Sc2ccccc2)cc1OCC	none (no result: Pf growth 48h, Pf growth 96h, NS1 inh, AMA1 RON2 block)
CCOc1cccc(C(=O)Nc2nc3c(s2)CC(C(C)(C)C)CC3)c1 (centres undefined)	none (no result: Pf growth 48h, Pf growth 96h, NS1 inh, AMA1 RON2 block)
Cc1cc(C(C)(C)C)oc1C(=O)N(CC(=O)NC1CCCC1)Cc1ccccc1Cl	Pf growth 48h inconclusive, Pf growth 96h 9.28µM
Cn1nnnc1SCC(=O)Nc1ccc(Br)cc1Cl	Sm TGR inh 28.2µM (no result: Pf growth 96h)
Cc1ccc(-c2nnc(OCC3CCCO3)c3ccccc23)cc1 (centres undefined)	Pf growth 96h inconclusive
CNC(=O)C1CCC(=O)N1Cc1ccccc1Cl (centres undefined)	none (no result: Pf growth 96h)
Cc1ccc(-n2c(O)c(/C=C/C=Nc3ccccc3)c(=O)[nH]c2=O)cc1	Pf growth 48h inconclusive
COc1cc(C2SCC(=O)N2Cc2ccccc2)ccc1O (centres undefined)	Pf growth 96h 9.3µM
CCC(=O)Nc1nnc(S(=O)(=O)N(C)c2cc(C)cc(C)c2)s1	none
COc1ccc(-c2nc(C#N)c(NCc3ccco3)o2)cc1	none
Oc1ccccc1Nc1nc(NCc2ccccc2)c2ccccc2n1	Pf growth 48h 0.33µM
Cc1c(C(=O)Nc2cccc(C#N)c2)sc2nc3n(c(=O)c12)CCCCC3	Sm TGR inh 5.6µM (no result: Pf growth 48h, Pf growth 96h, NS1 inh, AMA1 RON2 block)
CN1C(=O)C(=Cc2ccc(N3CCCCC3)o2)C(=O)N(C)C1=S	none
N#CC(C#N)=Cc1ccc(NC(=O)c2ccc(Br)cc2)cc1	Sm TGR inh 2.5µM
O=C(O)c1ccccc1NS(=O)(=O)c1ccc2ccccc2c1	NS1 inh inconclusive, AMA1 RON2 block inconclusive
CCCn1c(/C=C/c2ccco2)nc2ccccc21	Pf growth 96h inconclusive, Sm TGR inh 20µM
COc1ccc(CC(=O)OCCc2cc3cc(OC)c(OC)cc3c(=O)o2)cc1	Pf growth 48h inconclusive, Pf growth 96h inconclusive, Sm TGR inh 7.1µM (no result: NS1 inh)
COc1cccc(OCC(Cn2c(C)nc3ccccc32)OC(C)=O)c1 (centres undefined)	none (no result: Sm TGR inh)
CCc1nnc(NC(=O)CCC(=O)N2CCN(c3cc(Cl)ccc3C)CC2)s1	Pf growth 96h inconclusive
CCOc1ccc(S(=O)(=O)N2CCC(C(=O)N3CCN(Cc4ccccc4)CC3)CC2)cc1	Pf growth 48h 9.3µM
O=C1CC(C(=O)Nc2cccc(F)c2)n2ncnc2N1 (centres undefined)	none (no result: NS1 inh)
CC(C)(C)n1nnnc1C(c1ccc2ncccc2c1)N1CCC(O)CC1 (centres undefined)	none (no result: NS1 inh)
O=C(/C=C/c1ccc(-c2ccccc2[N+](=O)[O-])o1)c1ccco1	Sm TGR inh 35µM, AMA1 RON2 block inconclusive (no result: NS1 inh)
CC(=O)c1cc2c(cc1NC(=O)CCCC(=O)O)OCO2	none
COc1ccc(N2CCN(C(=O)CN(c3ccccc3)S(C)(=O)=O)CC2)cc1	Pf growth 96h 10µM
CNS(=O)(=O)c1ccc(C(C)(C)C)cc1	none
COc1cccc(Nc2nc(C(N)CCc3ccccc3)cs2)n1 (centres undefined)	none (no result: Pf growth 48h, Pf growth 96h, Sm TGR inh, NS1 inh)
CCC1=Nc2cc(C(=O)NCC3CCCO3)ccc2Sc2ccc(Br)cc21 (centres undefined)	Pf growth 48h 2.9µM, Pf growth 96h inconclusive (no result: NS1 inh)

Source: PubChem
